# Activity calls are given as the source filed them.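 The calls were made as follows: active = visually confirmed hit in the image check and inhibition above 20%; inconclusive = visually confirmed hit but inhibition not above 20%; inactive = no visual hit in the image check.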
# Experiment: endothelial E-selectin expression blockers – imaging, HUVEC, immunofluorescence, MLSMR starter and 10KST1 sets, primary screen (AID 487);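 as to inhibition: signal is fraction of cell area covered by stained E-selectin grains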;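 as to nuclei count: 100% = median nuclei count of all wells on the same plate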
# Settings: HUVEC TNFalpha-induced E-selectin immunofluorescence imaging, at 2 µM; inhibition: stronger effect = higher value; nuclei count: measured here: cell number, toxicity
SMILES,inhibition,nuclei count [%]
COc1cccc(C(=O)Nc2cc(C)c3c(=O)oc4ccccc4c3n2)c1,-0.1% (inactive),92.8
O=C(CN1C(=O)COc2ccccc21)N(Cc1cccnc1)Cc1ccccc1F,-6.3% (inactive),106
O=c1c2ccccc2c(/C=N/n2cnnc2)c(O)n1-c1ccccc1,-12.2% (inactive),101
COCCNC(=O)C1CCCN(c2ncccn2)C1 (configuration not stated),98.1% (active),76.1
COc1ccc(CNc2nc(NCc3ccc(OC)cc3)n(S(C)(=O)=O)n2)cc1,47% (inactive),95.3
O=C(CSc1nnc2c3cc(F)ccc3nc(-c3ccccc3)n12)N1CCOCC1,-23.2% (inactive),96.3
CSc1nc(N)nc(SCCS(=O)(=O)c2ccc(Cl)cc2)c1C#N,-48% (inactive),113
CCOC(=O)c1sc2nc(NC(=O)C3CCCCC3)sc2c1C,19.5% (inactive),96
CC(C)(C)OC(=O)NCCc1nnc(SCC(=O)c2ccc(Cl)cc2)o1,-56.7% (inactive),85.4
Cc1nc2ccc(C(=O)c3ccccc3)cc2[nH]1,-8.7% (inactive),105
CCOC(=O)c1ccc(NC(=O)CSCc2ccco2)cc1,-4.5% (inactive),97.2

# — PubChem BioAssay
